The supplement of paper PMC10849652
Of roughly 7,900 targets only a part is listed; those with a hit were picked by preference. About 0.6% of all pairs of compound and target were hits.

Legend:
Test in all cases: log2 fold change, soluble protein after heating vs DMSO (PISA); higher = thermal stabilisation; K562 cells, 10 uM, 30 min; active = over 0.2 and 3.5 SD of the protein, either way, in both replicates (recomputed)
[1] = compound: COC1=CC=C(C=C1)CN2C=CC3=C2C=C(C=C3)C(=O)NO
Outline: (§1)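 Aliquots of K562 cells (2×10^6 cells/mL) treated with 10 μM compound for 30 min were heated for 3 min over 48°C-58°C. After pooling and extraction in PBS with 0.5% NP-40 at 4°C, soluble protein from a 21,000xg, 90 min spin was quantified by TMTpro 16plex LC-MS/MS with channel sums equalised. Thermal stability is expressed against control samples, from duplicates, as a log2 fold change.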

filanesib = compound: CON(C)C(=O)N1N=C(c2cc(F)ccc2F)S[C@@]1(CCCN)c1ccccc1 [filanesib]
Outline: as §1

zotarolimus = compound: CO[C@H]1C[C@@H]2CC[C@@H](C)[C@@](O)(O2)C(=O)C(=O)N2CCCC[C@H]2C(=O)O[C@H]([C@H](C)C[C@@H]2CC[C@H](n3cnnn3)[C@H](OC)C2)CC(=O)[C@H](C)/C=C(\C)[C@@H](O)[C@@H](OC)C(=O)[C@H](C)C[C@H](C)/C=C/C=C/C=C/1C [zotarolimus]
Outline: as §1

idasanutlin = compound: COc1cc(C(=O)O)ccc1NC(=O)[C@@H]1N[C@@H](CC(C)(C)C)[C@](C#N)(c2ccc(Cl)cc2F)[C@H]1c1cccc(Cl)c1F [idasanutlin]
Outline: as §1

alisertib = compound: COc1cc(Nc2ncc3c(n2)-c2ccc(Cl)cc2C(c2c(F)cccc2OC)=NC3)ccc1C(=O)O [alisertib]
Outline: as §1

[2] = compound: COc1cc2nc(-c3cc(F)ccc3O)nc(N[C@@H]3CNC[C@H]3C(C)(C)O)c2cc1OC
Outline: as §1

gefitinib = compound: COc1cc2ncnc(Nc3ccc(F)c(Cl)c3)c2cc1OCCCN1CCOCC1 [gefitinib]
Outline: as §1

[3] = compound: COc1cccc2cc(-c3nc([C@H]4CC[C@H](C(=O)O)CC4)n4ncnc(N)c34)[nH]c12
Outline: as §1

lapatinib = compound: CS(=O)(=O)CCNCc1ccc(-c2ccc3ncnc(Nc4ccc(OCc5cccc(F)c5)c(Cl)c4)c3c2)o1 [lapatinib]
Outline: as §1

pictilisib = compound: CS(=O)(=O)N1CCN(Cc2cc3nc(-c4cccc5[nH]ncc45)nc(N4CCOCC4)c3s2)CC1 [pictilisib]
Outline: as §1

[4] = compound: CS(=O)(=O)c1ccc(-c2cnc(N)c(C(=O)Nc3ccccc3)n2)cc1
Outline: as §1

crizotinib = compound: C[C@@H](Oc1cc(-c2cnn(C3CCNCC3)c2)cnc1N)c1c(Cl)ccc(F)c1Cl [crizotinib]
Outline: as §1

[5] = compound: C[C@@H]1COCCN1C2=NC(=NC(=C2)C3(CC3)S(=O)(=O)C)C4=C5C=CNC5=CC=C4
Outline: as §1

[6] = compound: C[C@H](C1=CC=C(C=C1)C(=O)NC2=C3C=CNC3=NC=C2)N
Outline: as §1

duvelisib = compound: C[C@H](Nc1ncnc2nc[nH]c12)c1cc2cccc(Cl)c2c(=O)n1-c1ccccc1 [duvelisib]
Outline: as §1

gandotinib = compound: Cc1cc(Nc2cc(CN3CCOCC3)c3nc(C)c(Cc4ccc(Cl)cc4F)n3n2)n[nH]1 [gandotinib]
Outline: as §1

tozasertib = compound: Cc1cc(Nc2cc(N3CCN(C)CC3)nc(Sc3ccc(NC(=O)C4CC4)cc3)n2)n[nH]1 [tozasertib]
Outline: as §1

[7] = compound: Cc1cc(SCc2sc(-c3ccc(C(F)(F)F)cc3)nc2C)ccc1OCC(=O)O
Outline: as §1

doramapimod = compound: Cc1ccc(-n2nc(C(C)(C)C)cc2NC(=O)Nc2ccc(OCCN3CCOCC3)c3ccccc23)cc1 [doramapimod]
Outline: as §1

ispinesib = compound: Cc1ccc(C(=O)N(CCCN)[C@@H](c2nc3cc(Cl)ccc3c(=O)n2Cc2ccccc2)C(C)C)cc1 [ispinesib]
Outline: as §1

Measured: log2 fold change

SORT1 (UniProt Q99523)
inactive: [1] 0.058 | filanesib -0.066 | zotarolimus 0.002 | idasanutlin 0.008 | alisertib -0.016 | [2] -0.032 | gefitinib 0.028 | [3] 0.056 | lapatinib 0.022 | pictilisib 0.003 | [4] 0.007 | [5] -0.019 | [6] -0.051 | duvelisib 0.023 | gandotinib -0.069 | tozasertib -0.001 | [7] -0.066 | doramapimod -0.042 | ispinesib -0.032
active: crizotinib -0.742

STK38 (UniProt Q15208)
inactive: [1] 0.029 | filanesib -0.024 | zotarolimus 0.036 | idasanutlin -0.009 | alisertib 0.007 | [2] -0.006 | gefitinib -0.038 | [3] -0.01 | lapatinib -0.001 | pictilisib 0.146 | [4] 0.081 | crizotinib -0.087 | [5] 0.089 | [6] -0.031 | duvelisib 0.052 | gandotinib -0.024 | tozasertib 0.065 | [7] 0.072 | doramapimod -0.011 | ispinesib 0.026

SQSTM1 (UniProt Q13501)
Chain of UniProt Q13501 (Q13501 whole entry, looked up): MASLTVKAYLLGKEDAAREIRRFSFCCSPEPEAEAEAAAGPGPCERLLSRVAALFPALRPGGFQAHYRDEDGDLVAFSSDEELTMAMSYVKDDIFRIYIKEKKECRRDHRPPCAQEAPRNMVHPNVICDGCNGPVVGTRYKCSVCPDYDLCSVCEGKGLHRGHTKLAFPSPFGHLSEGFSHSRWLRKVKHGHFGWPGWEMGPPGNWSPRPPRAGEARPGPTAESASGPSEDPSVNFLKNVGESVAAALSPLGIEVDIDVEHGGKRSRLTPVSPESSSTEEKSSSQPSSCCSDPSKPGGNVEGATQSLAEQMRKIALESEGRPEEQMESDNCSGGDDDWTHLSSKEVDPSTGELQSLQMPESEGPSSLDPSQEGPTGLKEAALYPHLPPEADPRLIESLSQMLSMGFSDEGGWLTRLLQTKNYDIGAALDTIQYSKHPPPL
inactive: [1] 0.047 | filanesib 0.011 | zotarolimus -0.167 | idasanutlin 0.072 | alisertib -0.016 | [2] -0.136 | gefitinib -0.022 | [3] 0.058 | lapatinib -0.012 | pictilisib -0.112 | [4] 0.1 | crizotinib -0.149 | [5] -0.059 | [6] 0.042 | duvelisib 0 | gandotinib 0.168 | tozasertib 0.044 | [7] -0.027 | doramapimod 0.008 | ispinesib -0.019

TIMM29 (UniProt Q9BSF4)
Chain of UniProt Q9BSF4 (Q9BSF4 whole entry, looked up): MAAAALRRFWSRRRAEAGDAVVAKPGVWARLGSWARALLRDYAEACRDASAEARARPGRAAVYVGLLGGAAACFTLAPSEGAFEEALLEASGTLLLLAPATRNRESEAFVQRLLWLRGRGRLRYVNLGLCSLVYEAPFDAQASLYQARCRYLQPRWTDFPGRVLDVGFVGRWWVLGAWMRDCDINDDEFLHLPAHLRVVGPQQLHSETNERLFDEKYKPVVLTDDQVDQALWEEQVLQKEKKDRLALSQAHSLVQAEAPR
inactive: [1] -0.141 | filanesib 0.041 | zotarolimus -0.058 | idasanutlin -0.096 | alisertib 0.01 | [2] 0.021 | gefitinib 0.039 | [3] 0.073 | lapatinib 0.014 | pictilisib 0.051 | [4] 0.044 | crizotinib 0.08 | [5] 0.065 | [6] -0.033 | duvelisib -0.015 | gandotinib -0.014 | tozasertib 0.012 | [7] 0.02 | doramapimod 0.185 | ispinesib 0.033

TCERG1 (UniProt O14776)
Chain of UniProt O14776 (O14776 whole entry, looked up): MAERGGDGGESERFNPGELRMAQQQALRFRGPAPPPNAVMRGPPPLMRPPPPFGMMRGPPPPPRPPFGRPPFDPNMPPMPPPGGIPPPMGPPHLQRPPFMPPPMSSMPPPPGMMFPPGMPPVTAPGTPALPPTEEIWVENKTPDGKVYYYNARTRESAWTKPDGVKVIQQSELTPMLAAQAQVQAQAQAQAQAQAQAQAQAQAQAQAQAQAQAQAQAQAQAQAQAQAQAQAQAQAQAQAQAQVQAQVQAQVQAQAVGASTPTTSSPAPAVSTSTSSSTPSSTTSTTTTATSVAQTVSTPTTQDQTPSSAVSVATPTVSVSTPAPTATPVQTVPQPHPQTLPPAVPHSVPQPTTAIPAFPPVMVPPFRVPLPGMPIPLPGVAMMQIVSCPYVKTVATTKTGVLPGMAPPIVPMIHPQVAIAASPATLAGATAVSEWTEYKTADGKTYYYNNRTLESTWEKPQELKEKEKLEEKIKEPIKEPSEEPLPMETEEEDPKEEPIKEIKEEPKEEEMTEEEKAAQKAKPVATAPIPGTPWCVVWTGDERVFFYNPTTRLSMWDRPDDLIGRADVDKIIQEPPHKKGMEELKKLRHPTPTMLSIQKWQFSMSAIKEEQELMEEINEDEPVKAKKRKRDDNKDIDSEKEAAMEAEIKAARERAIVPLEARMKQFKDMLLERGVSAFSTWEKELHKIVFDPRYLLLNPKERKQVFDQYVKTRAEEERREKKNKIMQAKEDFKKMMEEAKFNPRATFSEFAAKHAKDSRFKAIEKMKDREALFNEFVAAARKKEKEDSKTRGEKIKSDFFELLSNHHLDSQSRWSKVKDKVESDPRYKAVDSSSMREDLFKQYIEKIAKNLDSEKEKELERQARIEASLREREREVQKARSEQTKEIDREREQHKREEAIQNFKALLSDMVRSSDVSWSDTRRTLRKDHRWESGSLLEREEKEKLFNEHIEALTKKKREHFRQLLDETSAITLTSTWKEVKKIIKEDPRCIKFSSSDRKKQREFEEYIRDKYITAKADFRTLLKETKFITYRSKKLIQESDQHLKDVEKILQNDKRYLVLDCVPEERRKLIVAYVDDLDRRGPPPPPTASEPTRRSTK
inactive: [1] 0.104 | filanesib -0.008 | zotarolimus 0.025 | idasanutlin -0.087 | alisertib 0.043 | [2] 0.054 | gefitinib 0.073 | [3] -0.003 | lapatinib -0.036 | pictilisib 0 | [4] 0.079 | crizotinib 0.073 | [5] 0.125 | [6] -0.063 | duvelisib 0.138 | gandotinib -0.057 | tozasertib 0.112 | [7] 0.179 | doramapimod -0.079 | ispinesib 0.015

SSR4 (UniProt P51571)
inactive: [1] -0.015 | filanesib -0.052 | zotarolimus 0.036 | idasanutlin -0.012 | alisertib -0.004 | [2] 0.08 | gefitinib -0.023 | [3] 0.047 | lapatinib -0.05 | pictilisib 0.106 | [4] -0.004 | crizotinib 0.001 | [5] 0.081 | [6] -0.054 | duvelisib 0.06 | gandotinib -0.055 | tozasertib 0.029 | [7] 0.033 | doramapimod -0.019 | ispinesib -0.045

TGFBR1 isoform 2 (UniProt P36897)
active: [4] 0.254
inactive: [1] 0.004 | filanesib -0.001 | zotarolimus -0.217 | idasanutlin -0.007 | alisertib -0.05 | [2] 0.06 | gefitinib -0.029 | [3] -0.041 | lapatinib 0.063 | pictilisib -0.073 | crizotinib 0.133 | [5] -0.031 | [6] 0.024 | duvelisib -0.019 | gandotinib 0.101 | tozasertib 0.026 | [7] 0.014 | doramapimod -0.005 | ispinesib -0.156

SLC7A6OS (UniProt Q96CW6)
Chain of UniProt Q96CW6 (Q96CW6 whole entry, looked up): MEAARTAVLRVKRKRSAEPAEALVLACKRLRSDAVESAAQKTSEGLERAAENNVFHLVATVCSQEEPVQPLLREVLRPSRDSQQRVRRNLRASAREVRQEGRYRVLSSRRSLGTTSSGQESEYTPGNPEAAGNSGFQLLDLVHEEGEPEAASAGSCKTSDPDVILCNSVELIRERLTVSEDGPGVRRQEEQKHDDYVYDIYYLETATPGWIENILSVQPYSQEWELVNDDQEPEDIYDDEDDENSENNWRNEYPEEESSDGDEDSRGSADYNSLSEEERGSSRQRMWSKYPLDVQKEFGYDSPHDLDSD
inactive: [1] -0.085 | filanesib 0.006 | zotarolimus 0.046 | idasanutlin -0.034 | alisertib -0.073 | [2] -0.072 | gefitinib 0.007 | [3] -0.037 | lapatinib 0.038 | pictilisib 0.019 | [4] 0.047 | crizotinib -0.04 | [5] 0.004 | [6] -0.133 | duvelisib 0.047 | gandotinib -0.081 | tozasertib 0.028 | [7] -0.049 | doramapimod 0.214 | ispinesib 0.077

SMCHD1 (UniProt A6NHR9)
Chain of UniProt A6NHR9 (A6NHR9 whole entry, looked up): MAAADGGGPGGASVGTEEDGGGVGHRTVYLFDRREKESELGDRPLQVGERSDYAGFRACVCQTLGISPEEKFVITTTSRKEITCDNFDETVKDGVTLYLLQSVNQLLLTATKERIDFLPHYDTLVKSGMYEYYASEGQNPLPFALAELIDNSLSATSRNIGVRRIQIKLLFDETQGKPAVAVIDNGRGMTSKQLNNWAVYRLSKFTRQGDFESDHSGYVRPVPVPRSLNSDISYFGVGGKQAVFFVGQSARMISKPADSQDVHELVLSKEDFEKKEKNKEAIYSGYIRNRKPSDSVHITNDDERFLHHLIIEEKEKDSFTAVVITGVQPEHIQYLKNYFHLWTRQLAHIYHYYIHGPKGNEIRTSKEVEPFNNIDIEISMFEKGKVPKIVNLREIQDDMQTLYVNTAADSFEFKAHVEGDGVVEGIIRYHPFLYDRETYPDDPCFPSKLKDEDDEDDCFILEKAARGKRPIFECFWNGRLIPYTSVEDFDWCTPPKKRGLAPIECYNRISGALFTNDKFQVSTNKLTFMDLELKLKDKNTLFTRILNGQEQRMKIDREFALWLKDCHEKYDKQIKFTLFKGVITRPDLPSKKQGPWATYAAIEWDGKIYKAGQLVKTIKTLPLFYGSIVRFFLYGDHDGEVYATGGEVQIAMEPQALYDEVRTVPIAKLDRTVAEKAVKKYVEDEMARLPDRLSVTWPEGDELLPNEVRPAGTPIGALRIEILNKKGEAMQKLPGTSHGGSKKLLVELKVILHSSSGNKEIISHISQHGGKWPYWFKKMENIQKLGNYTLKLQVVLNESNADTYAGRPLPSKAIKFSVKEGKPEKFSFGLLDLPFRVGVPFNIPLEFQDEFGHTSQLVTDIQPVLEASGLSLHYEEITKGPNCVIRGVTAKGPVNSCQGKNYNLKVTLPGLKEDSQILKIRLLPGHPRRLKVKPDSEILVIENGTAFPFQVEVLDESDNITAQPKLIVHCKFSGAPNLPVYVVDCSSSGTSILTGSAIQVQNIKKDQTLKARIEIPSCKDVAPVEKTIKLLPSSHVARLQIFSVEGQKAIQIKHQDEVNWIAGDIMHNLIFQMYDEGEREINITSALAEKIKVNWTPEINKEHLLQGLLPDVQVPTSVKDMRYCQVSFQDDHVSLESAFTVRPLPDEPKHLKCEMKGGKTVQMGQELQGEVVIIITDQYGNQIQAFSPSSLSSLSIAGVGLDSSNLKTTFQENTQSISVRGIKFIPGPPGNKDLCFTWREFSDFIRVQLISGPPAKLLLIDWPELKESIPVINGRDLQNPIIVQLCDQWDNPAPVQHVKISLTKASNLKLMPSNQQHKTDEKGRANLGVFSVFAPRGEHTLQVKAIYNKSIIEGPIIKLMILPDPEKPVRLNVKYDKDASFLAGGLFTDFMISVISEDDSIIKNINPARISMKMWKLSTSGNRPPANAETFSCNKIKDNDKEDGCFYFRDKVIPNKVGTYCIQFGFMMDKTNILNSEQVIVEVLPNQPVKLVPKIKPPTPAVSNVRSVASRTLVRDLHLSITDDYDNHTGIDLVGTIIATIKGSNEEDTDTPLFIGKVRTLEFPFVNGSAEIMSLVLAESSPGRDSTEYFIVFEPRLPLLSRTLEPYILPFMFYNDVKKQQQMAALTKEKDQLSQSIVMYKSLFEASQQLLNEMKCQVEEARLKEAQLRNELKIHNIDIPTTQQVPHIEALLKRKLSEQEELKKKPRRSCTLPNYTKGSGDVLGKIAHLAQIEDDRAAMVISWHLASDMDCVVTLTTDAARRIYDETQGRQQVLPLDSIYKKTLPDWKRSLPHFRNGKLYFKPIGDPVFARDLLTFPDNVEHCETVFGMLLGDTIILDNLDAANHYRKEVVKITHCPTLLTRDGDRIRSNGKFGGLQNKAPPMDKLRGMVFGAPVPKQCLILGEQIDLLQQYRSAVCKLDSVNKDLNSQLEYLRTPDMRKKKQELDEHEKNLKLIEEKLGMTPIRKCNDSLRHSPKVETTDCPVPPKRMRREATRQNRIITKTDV
inactive: [1] 0.043 | filanesib 0.008 | zotarolimus 0.123 | idasanutlin 0.062 | alisertib -0.005 | [2] -0.179 | gefitinib -0.078 | [3] -0.096 | lapatinib 0.002 | pictilisib 0.035 | [4] -0.019 | crizotinib -0.065 | [5] -0.041 | [6] -0.104 | duvelisib 0 | gandotinib 0.064 | tozasertib 0.007 | [7] 0.104 | doramapimod 0.059 | ispinesib -0.149

TECR (UniProt Q9NZ01)
Chain of UniProt Q9NZ01 (Q9NZ01 whole entry, looked up): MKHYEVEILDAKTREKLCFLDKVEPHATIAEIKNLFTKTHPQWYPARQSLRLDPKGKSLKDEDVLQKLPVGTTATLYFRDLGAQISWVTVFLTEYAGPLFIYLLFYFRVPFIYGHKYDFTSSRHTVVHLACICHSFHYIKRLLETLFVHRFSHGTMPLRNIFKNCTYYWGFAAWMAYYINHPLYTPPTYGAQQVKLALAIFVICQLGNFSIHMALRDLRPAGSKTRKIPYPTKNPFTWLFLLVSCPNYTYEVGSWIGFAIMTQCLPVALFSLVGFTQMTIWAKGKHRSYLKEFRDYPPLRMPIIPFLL
active: gandotinib -0.344 | ispinesib -0.501
inactive: [1] -0.031 | filanesib -0.169 | zotarolimus -0.041 | idasanutlin -0.111 | alisertib -0.028 | [2] -0.102 | gefitinib -0.027 | [3] 0.034 | lapatinib -0.012 | pictilisib -0.102 | [4] -0.002 | crizotinib -0.247 | [5] 0.054 | [6] 0.045 | duvelisib 0.05 | tozasertib -0.031 | [7] 0.044 | doramapimod -0.095

SNRPB2 (UniProt P08579)
inactive: [1] -0.018 | filanesib 0.057 | zotarolimus -0.035 | idasanutlin 0.021 | alisertib -0.121 | [2] 0.047 | gefitinib -0.021 | [3] -0.006 | lapatinib -0.002 | pictilisib 0.006 | [4] -0.014 | crizotinib 0.02 | [5] -0.024 | [6] 0.008 | duvelisib -0.017 | gandotinib 0.026 | tozasertib -0.008 | [7] -0.048 | doramapimod -0.01 | ispinesib 0.027

STRN (UniProt O43815)
inactive: [1] -0.002 | filanesib -0.002 | zotarolimus 0.052 | idasanutlin -0.018 | alisertib -0.083 | [2] -0.003 | gefitinib 0.02 | [3] 0.017 | lapatinib 0.015 | pictilisib 0.006 | [4] 0.016 | crizotinib 0.068 | [5] -0.004 | [6] -0.125 | duvelisib 0.046 | gandotinib -0.048 | tozasertib 0.048 | [7] 0.076 | doramapimod -0.018 | ispinesib 0.198

SNX9 (UniProt Q9Y5X1)
Chain of UniProt Q9Y5X1 (Q9Y5X1 whole entry, looked up): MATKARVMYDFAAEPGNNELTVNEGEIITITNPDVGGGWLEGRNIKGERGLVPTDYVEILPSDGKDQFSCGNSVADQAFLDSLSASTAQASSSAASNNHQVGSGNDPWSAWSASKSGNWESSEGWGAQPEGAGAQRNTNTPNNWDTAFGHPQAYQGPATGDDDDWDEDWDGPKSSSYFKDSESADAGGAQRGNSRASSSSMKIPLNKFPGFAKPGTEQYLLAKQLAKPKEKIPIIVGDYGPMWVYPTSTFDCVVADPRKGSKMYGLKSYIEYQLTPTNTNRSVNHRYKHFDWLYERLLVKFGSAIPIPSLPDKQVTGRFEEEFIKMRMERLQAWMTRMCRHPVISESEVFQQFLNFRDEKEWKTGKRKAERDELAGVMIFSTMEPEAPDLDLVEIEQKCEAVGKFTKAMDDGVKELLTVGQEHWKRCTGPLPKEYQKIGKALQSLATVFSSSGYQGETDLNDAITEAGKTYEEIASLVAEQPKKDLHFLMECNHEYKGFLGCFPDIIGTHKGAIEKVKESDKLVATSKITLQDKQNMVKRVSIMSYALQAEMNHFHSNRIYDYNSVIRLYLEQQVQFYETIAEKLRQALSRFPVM
inactive: [1] -0.002 | filanesib -0.017 | zotarolimus 0.004 | idasanutlin -0.01 | alisertib -0.013 | [2] 0.019 | gefitinib 0.038 | [3] -0.059 | lapatinib -0.034 | pictilisib -0.036 | [4] 0.013 | crizotinib -0.077 | [5] -0.009 | [6] 0.003 | duvelisib -0.039 | gandotinib -0.054 | tozasertib -0.015 | [7] 0.115 | doramapimod -0.009 | ispinesib -0.074

SPECC1 (UniProt Q5M775)
active: [1] -0.357 | [3] 0.309
inactive: filanesib 0.064 | zotarolimus 0.038 | idasanutlin -0.111 | alisertib -0.019 | [2] -0.014 | gefitinib 0.028 | lapatinib -0.006 | pictilisib 0.08 | [4] -0.104 | crizotinib -0.085 | [5] -0.02 | [6] 0.045 | duvelisib 0.014 | gandotinib -0.18 | tozasertib 0.007 | [7] -0.036 | doramapimod 0.137 | ispinesib -0.079

TAMM41 isoform 3 (UniProt Q96BW9)
inactive: [1] -0.027 | filanesib -0.09 | zotarolimus -0.009 | idasanutlin -0.122 | alisertib 0.019 | [2] -0.169 | gefitinib -0.025 | [3] 0.112 | lapatinib 0.021 | pictilisib 0.027 | [4] 0.064 | [5] 0.073 | [6] -0.016 | duvelisib 0.032 | gandotinib -0.04 | tozasertib -0.036 | [7] 0.05 | doramapimod -0.048
active: crizotinib -0.232 | ispinesib -0.249
